ssDAF-12 act – S. stercoralis DAF-12 activation, primary screen; activation, % at 6.8 µM; HEK293 ssDAF-12/GRIP1 lit1-tk-luc reporter, luminescence; % of 3 µM dafachronic acid response; hit rate 1% among 370,000;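 active = activation above the mean over all tested compounds plus 3 SD, cut at about 0.9% in these data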
DAX1 inh-1 – inhibits human nuclear receptor DAX1. P51843. HEK293 Gal4-DAX1 luciferase reporter, luminescence. inhibition, % at 6.75 µM. hit rate 0.99% among 340,000;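 active = inhibition above the mean over all tested compounds plus 3 SD, cut at about 4.2% in these data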;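 note: inhibition shows as a rise in luminescence from relieved DAX1 repression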
Target sequence (P51843 207-470 limits assumed): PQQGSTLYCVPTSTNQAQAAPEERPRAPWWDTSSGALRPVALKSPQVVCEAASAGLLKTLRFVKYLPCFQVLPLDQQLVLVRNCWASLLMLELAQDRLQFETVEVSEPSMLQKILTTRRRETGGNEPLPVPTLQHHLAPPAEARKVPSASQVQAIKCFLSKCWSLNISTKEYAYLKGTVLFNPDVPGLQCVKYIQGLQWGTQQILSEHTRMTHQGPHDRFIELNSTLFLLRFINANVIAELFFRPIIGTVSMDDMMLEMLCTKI
hgDAF-12 ag – activates the H. glycines DAF-12 receptor ligand-binding domain | HEK293 GAL4-hgDAF12 UAS-luciferase reporter, agonist luminescence; normalized to butyrate control | activation, % at 6.8 µM | hit rate 1.8% among 370,000 | AID 687014;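 active = activation above a cutoff set at the mean of all screened compounds plus 3 SD, cut at about 10% in these data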
DAX1 inh-2 – inhibitors of DAX1 repression of SF-1 activated StAR promoter | HEK293T StAR-luciferase reporter, SF-1/DAX-1 repression relief | inhibition, % at 6.8 µM | hit rate 1.1% among 370,000;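 active = inhibition above the mean over all tested compounds plus 3 SD, cut at about 3.6% in these data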;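 note: higher inhibition means more luminescence from relief of DAX-1 repression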
hcDAF-12 act – H. contortus DAF-12 activation, primary screen | HEK293 hcDAF-12 lit1-tk-luc reporter, luminescence; 0% DMSO, 100% Δ7-dafachronic acid | activation, % at 6.8 µM | hit rate 1.4% among 370,000 | AID 652067;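 active = activation above the mean of all tested compounds plus 3 SD, cut at about 5.5% in these data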
Hits are given with their value; - = inactive; . = no result given. Only some compounds are listed: those with a hit (about 4.1% of all), similar ones and a draw of the others.

SMILES	ssDAF-12 act	DAX1 inh-1	hgDAF-12 ag	DAX1 inh-2	hcDAF-12 act
O=C(NCc1cccs1)c1nc(-c2cccs2)no1	-	4.3	-	-	-
Cc1ccccc1-c1cc2nc(-c3ccc([N+](=O)[O-])cc3)cc(=O)n2[nH]1	-	-	-	-	-
O=C(c1ccsc1)N1CCCC(N2CCOCC2)C1 (stereo not drawn)	-	-	-	-	-
CC(C)(C)c1ccc(COC(=O)Nc2ccc(F)cc2)cc1	-	-	-	-	-
CNC(=O)CSc1nnc(-c2cccnc2)n1-c1ccc(C)cc1	-	4.4	-	-	-
CN(C)/N=C/C=C1\CCC/C(=C/c2cccs2)C1=O	-	4.4	12	-	-
c1ccc(CSc2nnc(-c3cccnc3)o2)cc1	-	-	-	-	-
CC1CC(=O)Nc2ccccc2N1C(=O)Cn1cnc2ccc(Br)cc2c1=O (stereo not drawn)	-	-	-	-	-
CC(C)(C)c1ccc(NC(=O)COC(=O)c2ccc(NS(=O)(=O)c3ccc(F)c(F)c3)cc2)cc1	-	-	-	-	-
Cn1ncc2c(Nc3ccc4ccccc4c3)ncnc21	-	-	12	-	-
O=C(Nc1cccc(C(=O)N2CCCCC2)c1)C1CCCCC1	-	-	-	-	-
CC(=O)Nc1cccc(NC(=O)C(=O)c2cn(CC(=O)N3CCCC3)c3ccccc23)c1	1.2	-	-	-	6.0
Cc1cccc(-c2noc(C3CCCCC3)n2)c1	-	-	-	-	-
Cc1cccc(Cc2nnc(CCC(=O)N(CC3CC3)CC3CCCO3)o2)c1 (stereo not drawn)	-	-	12	-	-
N#Cc1ccc(CSc2ccccn2)c(Cl)c1	-	-	-	-	-
COC(=O)C1CN(C2CCCC2)CCS(=O)(=O)N1Cc1cn(Cc2ccccc2)nn1 (stereo not drawn)	-	.	-	-	-
CO/N=C(\CCC(=O)O)c1cccs1	-	-	11	-	-
CS(=O)(=O)Nc1cccc(-c2cnc3ccccc3n2)c1	-	4.3	-	-	-
Cc1nc2c(-c3ccc(F)cc3)cnn2c(N)c1-c1ccc(F)cc1	-	4.3	-	-	-
Cc1occc1C(=O)N/N=C/c1ccccn1	-	-	11	-	-
O=C(N/N=C\c1ccc(Cl)cc1)c1sccc1-n1cccc1	-	-	-	-	-
CCN(CC)S(=O)(=O)c1ccc(NC(=O)COC(=O)c2ccc(-n3nc(C)cc3C)cc2)cc1	-	-	-	-	-
O=C(N/N=C\c1ccccc1)c1ccccc1-n1cccc1	1.2	-	-	-	-
Cc1ccccc1-n1ncc2c1CC(C)(C)CC2NC(=O)CCC1=NNC(=O)CC1 (stereo not drawn)	-	-	-	-	-
COc1ccc(-c2csc(C3=C(O)CN(CCCN4CCCC4=O)C3=N)n2)cc1OC	-	-	-	-	-
SMILES	ssDAF-12 act	DAX1 inh-1	hgDAF-12 ag	DAX1 inh-2	hcDAF-12 act
O=C(COc1ccc2ccccc2c1Br)NC(=S)Nc1cccc(CO)c1	-	-	10.9	-	-
Cc1ccc(NC(=O)COC(=O)c2cccnc2)cc1	-	-	-	-	-
O=C(Nc1ccc2c(c1)OCO2)c1ccc(=O)[nH]n1	-	-	-	-	-
CC(C(=O)NCC1CCCO1)c1ccc([N+](=O)[O-])cc1 (stereo not drawn)	-	5.0	-	-	-
CCOC(=O)NC(=O)c1cn(Nc2ncc(Cl)cc2C(F)(F)F)c(=O)[nH]c1=O	-	6.2	-	-	-
O=C(CSc1nnc(-c2ccncc2)n1-c1ccc(Br)cc1)c1ccccc1	-	.	-	-	-
CSc1cccc(NC(=O)CSc2ncccc2C(=O)Oc2cccc([N+](=O)[O-])c2)c1	1.4	-	-	-	-
NC(=O)C1CC(=O)N(c2ccc(OCc3ccc(Cl)cc3)cc2)C1 (stereo not drawn)	-	-	12	-	-
Nc1[nH]c(C(=O)c2ccccc2)c(-c2ccc3ccccc3c2)c1C(=O)NCCc1ccc(Cl)cc1	-	.	-	.	-
O=C(O)c1[nH]c2ccccc2c1NS(=O)(=O)Cc1ccccc1	-	-	-	-	6.0
O=c1c2ccccc2nc2ccc(NCc3ccco3)nn12	-	5.2	-	-	-
COc1ccc(NC(=O)NN(C(=O)c2ccccc2)C(C)(C)C)cc1	-	-	-	-	-
